The record followed here is PubChem BioAssay (NCATS).

Results filed as inconclusive are left out. The source made the active and inactive calls. Calls follow the shape of the dose curve; as a rule, active = well fitted curve in the direction sought with a large enough effect; inconclusive = small, poorly fitted or top-dose-only effect, or another doubt; inactive = no such curve, though single readings can be large; an effect the other way counts as inactive or inconclusive.
Potency is read from the fitted curve at half-maximal effect.

The first assay has as its system Zika virus NS2B-NS3 protease. The assay is described as follows: Primary screen GU AMC qHTS for Zika virus inhibitors (AID 1347154). Also: nearly all actives have a fitted effect of over 70% in size.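 As to activity change, negative = inhibition: 0% = no-inhibitor control and -100% = no-enzyme control.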 To be noted: Zika NS2B-NS3 unlinked protease, AMC fluorogenic substrate; series mostly up to 54.1 µM; activity change, negative = inhibition: at the top concentration. The gist of the method: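 Fluorogenic AMC-substrate cleavage by noncovalent NS2B-NS3 protease complex (25 nM, pH 8.0 Tris buffer with Tween 20) followed for 15 minutes at room temperature (~20% conversion). Percent inhibition from ex340/em450 signal change, fitted by 4-parameter Hill equation.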
(qHTS replaces the single test concentration by a dilution series.)
As for `CC1CCN(CCCC(=O)c2ccc(F)cc2)CC1`, the Potency result was “inactive”. Consider `CN(C(=O)c1c(O)c2ccccc2n(C)c1=O)c1ccccc1`, for which the Potency result was “inactive”. For `Nc1ccc(C(=O)Oc2ccccc2)c(O)c1`, the “activity change, negative = inhibition” value was -3.07% (inactive). In the case of `CN1C[C@@H]2C[C@H]1CN2c1cc2c(cc1F)c(=O)c(C(=O)O)cn2C1CC1`, the Potency is 8.82 µM (active).

Regarding `CCCCCC(C)N` (centres undefined), the “activity change, negative = inhibition” value is -2.31% (inactive). The same measure, in the same setting: to `CC(O)CCCCn1c(=O)c2c(ncn2C)n(C)c1=O` (centres undefined) belongs 1.56% (inactive). On the same count and under the same terms, to `CC[N+](CC)(CC(=O)Nc1c(C)cccc1C)Cc1ccccc1` belongs -5.06% (inactive).

`CC(=O)N[C@@H](Cc1ccc(O)cc1)C(=O)O`: the “activity change, negative = inhibition” value was 1.49% (inactive). On the same count and under the same terms, in the case of `CC(=O)Nc1cccc(O)c1` it was 0.201% (inactive). On to `CCOc1cc(NC(C)=O)ccc1C(=O)OC`, for which the “activity change, negative = inhibition” value was 0.695% (inactive). Still for that read-out and setting: in the case of `CC(=O)Nc1ccc(OCCOCCOc2ccc(NC(C)=O)cc2)cc1` it was 6.29% (inactive); in that of `CCCCCCCC(=O)OCC(COC(=O)CCCCCCC)OC(=O)CCCCCCC`, -5.21% (inactive); in that of `CCN1CC(CCN2CCOCC2)C(c2ccccc2)(c2ccccc2)C1=O` (centres undefined), 5.32% (inactive).

With `CCCOC(=O)c1ccc(N)cc1`, the “activity change, negative = inhibition” value is -0.834% (inactive). The same measure, in the same setting: in the case of `Cc1ccc(C(C)C)c(O)c1` it was 0.0404% (inactive); in that of `CCN(CC)S(=O)(=O)c1ccc(C(=O)O)cc1`, 5.45% (inactive). Still for that read-out and setting: to `COc1cc(C(=O)NCCCCCC(=O)O)cc(OC)c1OC` belongs 1.29% (inactive).

Consider `CC(=O)OCC(=O)[C@@]1(O)CC[C@H]2[C@@H]3CCC4=CC(=O)C=C[C@]4(C)[C@@]3(F)[C@@H](O)C[C@@]21C`, for which the “activity change, negative = inhibition” value is 3.27% (inactive).

For `CCS(=O)(=O)CCn1c([N+](=O)[O-])cnc1C`, the “activity change, negative = inhibition” value was -3.48% (inactive). Regarding `O=C(Cn1ccnc1[N+](=O)[O-])NCCO`, the “activity change, negative = inhibition” value is -2.36% (inactive). Still for that read-out and setting: to `c1ccc2[nH]ccc2c1` belongs -0.191% (inactive); to `COc1ccc(C(=O)NCc2ccc(OCCN(C)C)cc2)cc1OC`, 5.58% (inactive).

Take `COc1ccccc1Oc1c(NS(=O)(=O)c2ccc(C(C)(C)C)cc2)nc(-c2ncccn2)nc1OCCO`: the “activity change, negative = inhibition” value was 1.03% (inactive).

As to `OCC(O)CS` (centres undefined), the “activity change, negative = inhibition” value was -2.07% (inactive).

`O=C(Cn1ccnc1[N+](=O)[O-])NCc1ccccc1`: the “activity change, negative = inhibition” value is -1.41% (inactive). The same measure, in the same setting: in the case of `COc1nccnc1NS(=O)(=O)c1ccc(N)cc1` it was 3.5% (inactive); in that of `COCC(=O)Nc1c(I)c(C(=O)NCC(O)CO)c(I)c(C(=O)N(C)CC(O)CO)c1I` (centres undefined), 1.15% (inactive); in that of `COc1ccc(NS(=O)(=O)c2ccc(N)cc2)nn1`, -2.86% (inactive).

As to `FC(F)(F)C(Cl)Br` (centres undefined), the “activity change, negative = inhibition” value is 0.176% (inactive). As to `O=C(CCBr)N1CCN(C(=O)CCBr)CC1`, the “activity change, negative = inhibition” value is -0.152% (inactive).

Take `Cc1ccsc1/C=C/C1=NCCCN1C`: the “activity change, negative = inhibition” value was -7.69% (inactive). For the compound `CC1(c2ccccc2)OC(C(=O)O)=CC1=O` (centres undefined), the Potency result is “inactive”.

Take `CC(C)=CCC[C@@](C)(O)[C@H]1CC=C(C)CC1`: the “activity change, negative = inhibition” value is 0.714% (inactive). Same read-out and setting: to `CCCCCCCCCCCCCCCCCCO` belongs 0.409% (inactive); to `Cc1c(I)c(=O)n(-c2ccccc2)n1C`, -0.609% (inactive).

Test system in another assay: not listed separately
In words: Confirmatory screen NINDS Rhodamine qHTS for Zika virus inhibitors (AID 1347161). Also: nearly all actives have a fitted effect of over 60% in size.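 As to activity change, negative = inhibition: purified Zika NS2B-NS3 protease with linked NS2B cofactor domain and Rhodamine110 peptide substrate; plate controls were no-inhibitor control for no effect and no-enzyme control for full effect.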 To be noted: purified enzyme assay, Rhodamine110 substrate fluorescence, 15 min; series mostly up to 64.7 µM; activity change, negative = inhibition: at the top concentration. A digest of the protocol:
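Each compound, titrated, sat 15 min with 25 nM linked protease before 1.5 microM Rhodamine110 substrate went in. Fluorescence gain over the next 15 min, in pH 8.0 Tris with Tween 20, gave Hill-fitted curves.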
As for `CN1C[C@@H]2C[C@H]1CN2c1cc2c(cc1F)c(=O)c(C(=O)O)cn2C1CC1`, the “activity change, negative = inhibition” value is -30.5% (inactive).

For `O=C(O)[C@@H]1[C@H]2C[C@H]3c4[nH]c5ccccc5c4CCN3C[C@@H]2CC[C@@H]1O`, the Potency is 12.4 µM (active). For the compound `COc1ccccc1Oc1c(NS(=O)(=O)c2ccc(C(C)(C)C)cc2)nc(-c2ncccn2)nc1OCCO`, the “activity change, negative = inhibition” value is -25.3% [at 114 µM] (inactive). Consider `O=C(O)Cn1c(C(=O)Nc2nc(-c3ccccc3Cl)cs2)cc2ccccc21`, for which the Potency is 3.93 µM (active).
